In ChEMBL document CHEMBL1157539, “Thousands of chemical starting points for antimalarial lead identification” (Nature, 2010):

Tested on: Plasmodium falciparum
Assay: GSK_TCMDC: Inhibition of Plasmodium falciparum Dd2 in whole red blood cells, using parasite LDH activity as an index of growth. Test compounds present at 2uM
Type: functional

Row | SMILES | Inhibition [%]
1 | Br.CC1(C)NC(N)=NC(=N)N1OCCCOc1ccc([N+](=O)[O-])cc1 | 80
2 | N=C(N)NCCCCN(Cc1ccccc1)c1ccccc1 | 98
3 | CCCC[C@H](NC(=O)OC(C)(C)C)C(=O)Nc1ccc(Cc2ccc(NC(=O)[C@H](CCCC)NC(=O)OC(C)(C)C)cc2)cc1 | 71
4 | COc1ccc(-c2cnc(N)c(-c3ccc(O)c(OC)c3)c2)cn1 | 98
5 | CN(C)CCNCc1cccc(-c2ccc3c(Nc4ccc(F)cc4Cl)ccnc3c2)c1 | 98
6 | COCC(=O)Nc1nc2ccccc2[nH]1 | 1
7 | Cl.c1ccc(COc2ccc(Nc3ncnc4ccc(-c5ccc(CN6CCSCC6)o5)cc34)cc2)cc1 | 4
8 | CC(=O)Nc1cccc(CN(Cc2ccc(-c3ccc(CNCc4cccnc4)cn3)cc2)C(=O)Cc2cccnc2)c1.O=C(O)C(F)(F)F | 65
9 | C[C@H]1CN(Cc2cccc(-c3cc(CNC(=O)c4cccc(CN5CCN(C/C=C/c6ccccc6)CC5)c4)ccc3F)c2)CCN1.O=C(O)C(F)(F)F | 46
10 | COc1cccc(CNC[C@@H](O)[C@H](Cc2ccccc2)NC(=O)c2cc(OC(C)C)cc(N3CCCCS3(=O)=O)c2)c1.Cl | 49
11 | CC(=O)Nc1ccc(CCNC(C)Cc2ccc(C(=O)Nc3ccc(CC(C)NCCc4cccc(Cl)c4)cc3)cc2)cc1.Cl (stereo not drawn) | 84
12 | Cc1cc(N2CCCC2=O)ccc1-c1ccc(C(=O)N2CCC(Oc3cccc(Cl)c3)CC2)cc1 | 98
13 | CS(=O)(=O)c1ccc(CNCc2cccc(-c3cccc(-c4nc5cc(C(F)(F)F)ccc5[nH]4)c3)c2)cc1.O=C(O)C(F)(F)F | 96
